Tau ThT inhib: tau fibrillization inhibition (ThT binding). 2.1% of 270,000 active. Potency, µM (series often up to 57.4 µM), without a hit: at the highest dose activity, negative = inhibition, most hits filed as inhibitors. recombinant tau K18 P301L, heparin-induced fibrillization, ThT fluorescence. AID 1460. P10636; further: nearly all actives have a fitted effect of over 55% in size
Target sequence (P10636 561-689 P618L limits assumed): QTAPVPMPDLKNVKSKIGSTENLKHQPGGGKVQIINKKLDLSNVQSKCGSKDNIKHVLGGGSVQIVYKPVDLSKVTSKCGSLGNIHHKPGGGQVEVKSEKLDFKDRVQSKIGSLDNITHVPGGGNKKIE
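Fibril formation assay: tau K18 P301L at 15 uM with trace Alexa 594 label, heparin inducer 20 uM, pH 7 sodium acetate buffer, 37 C for 6 hr; endpoint ThT signal.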
Tau fluor counter: counter-screen for tau fibril formation inhibitors | Potency, µM (doses to about 57.7 µM), for the others: top-dose activity change, negative = decrease | tau K18 P301L (four-repeat tau fragment) Alexa594 fluorescence, heparin fibrillization | AID 1463 | 0.93% of 280,000 active; further: nearly all actives have a fitted effect of over 55% in size
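Human K18 P301L tau (15 uM unlabeled plus 0.24 uM Alexa 594-labeled, final) in 100 mM sodium acetate pH 7 was mixed with compound and 20 uM heparin and incubated 6 hr at 37 C.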
GoLoco inh red: RGS12 GoLoco-Gai1 interaction inhibition | Potency, µM (doses to about 61.6 µM), inactives show at the top dose activity, negative = inhibition, most hits filed as inhibitors | 0.44% of 230,000 active | AID 880 | Gai1:RGS12 GoLoco peptide FP, rhodamine, 10 min; active means well fitted inhibition curve with a large enough effect, not every such curve was filed as active; inactive means no such curve, though single readings can be large or run the other way; further: nearly all actives have a fitted effect of over 30% in size
TR SRC2 fluor cs: counter-screen for TRb-SRC2 inhibitors: fluorescence interference | Potency, µM (doses to about 106 µM), without a hit: at the top dose fluorescence change, negative = quenching | TRb/SRC2 Texas Red total fluorescence interference | 0.29% of 280,000 active; active means well fitted curve in either direction with a large enough effect; inconclusive means small, poorly fitted or top-dose-only effect
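Human TRβ ligand-binding domain (0.6 uM) and Texas Red SRC2 peptide (20 nM) in Tris buffer with 1 uM T3 and 5% DMSO were incubated with pinned compound for 5 hr at ambient temperature. Total fluorescence was computed as S + 2P (555/632 nm).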
TRb-SRC2 inh: disrupts binding of human TR beta to SRC2; Potency, µM (doses to about 106 µM), inactives show top-dose activity change, negative = inhibition, usual class: inhibitors; 0.065% of 280,000 active; TRbeta-SRC2 peptide binding, fluorescence polarization; receptor liganded with 1 µM T3; P10828;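 further: plate controls were bound peptide for no effect and peptide without receptor for full effect; nearly all actives have a fitted effect of over 50% in size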
Target sequence (P10828 whole entry, looked up): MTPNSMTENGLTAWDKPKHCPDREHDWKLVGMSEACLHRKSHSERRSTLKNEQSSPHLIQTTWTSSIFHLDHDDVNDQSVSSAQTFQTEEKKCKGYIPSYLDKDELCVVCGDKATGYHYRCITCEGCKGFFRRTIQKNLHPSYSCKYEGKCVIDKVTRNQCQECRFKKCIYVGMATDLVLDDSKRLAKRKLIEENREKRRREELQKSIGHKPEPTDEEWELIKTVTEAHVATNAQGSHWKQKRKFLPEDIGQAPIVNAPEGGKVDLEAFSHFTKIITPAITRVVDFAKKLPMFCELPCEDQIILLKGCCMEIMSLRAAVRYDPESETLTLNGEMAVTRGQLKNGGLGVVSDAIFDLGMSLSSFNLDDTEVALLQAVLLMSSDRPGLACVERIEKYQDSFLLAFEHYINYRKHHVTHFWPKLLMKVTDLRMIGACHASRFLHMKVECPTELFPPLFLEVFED
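Fluorescence polarization of 20 nM Texas Red SRC2 peptide with 0.6 uM human TRb ligand-binding domain, in Tris buffer with 1uM T3 and 5% DMSO. Incubated 5 hr ambient; normalized to unbound and bound controls.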
Tau fibril FP: blocks human tau fibril formation measured by polarization. Potency, µM (doses to about 57.7 µM), inactives show top-dose activity, negative = inhibition, most hits filed as inhibitors. 0.39% of 280,000 active. AID 1468. P10636. K18 P301L tau heparin fibrillization, Alexa594 FP, 6 h; further: nearly all actives have a fitted effect of over 55% in size
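Read-out: fluorescence polarization of Alexa 594-labeled tau (0.24 uM), 555 nm excitation, 632 nm emission. Mixtures held 15 uM unlabeled K18 P301L, compound and 20 uM heparin, pH 7 acetate buffer, incubated 6 hr at 37 C.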
Active calls of the source: *; ! = a repeat was not active; [ ] = another dose, or the depositor's remark. Sampled rows, rich in hits. Any-hit rate of the full collection: about 3.2%. Unless noted, the call rests on the fitted dose curve; in most records, active means well fitted curve in the direction sought with a large enough effect; inconclusive means small, poorly fitted or top-dose-only effect, or another doubt; inactive means no such curve, though single readings can be large; an effect the other way counts as inactive or inconclusive. Unless noted, on the % scale 0 is the no-effect control and ±100 the full control effect; potency means the concentration at half of the fitted maximal effect.

What do the screens show for `Cc1[nH]c2ccccc2c1/C=N/NC(=O)c1cc(-c2ccccc2)n[nH]1`?
Tau fluor counter: 16µM*[quencher]; GoLoco inh red: -2%; TR SRC2 fluor cs: -18%; TRb-SRC2 inh: 19%; Tau fibril FP: inconclusive

How did O=S(=O)(O)c1ccc(N=Nc2ccccc2)cc1 do in these assays?
Tau ThT inhib: -15%; Tau fluor counter: -11%; GoLoco inh red: -4%[14.2 µM]; TR SRC2 fluor cs: -2%; TRb-SRC2 inh: -6%; Tau fibril FP: 10%

Results for COc1ccc(Nc2cc(C(=O)NCCc3ccccc3)c3ccccc3n2)cc1OC ?
Tau ThT inhib: -4%; Tau fluor counter: inconclusive; TR SRC2 fluor cs: -1%; TRb-SRC2 inh: -7%; Tau fibril FP: 3%

How did Cc1cc2ncn(/N=C/c3ccc([N+](=O)[O-])s3)c2cc1C do in these assays?
Tau ThT inhib: inconclusive; Tau fluor counter: inconclusive; GoLoco inh red: 14%; TR SRC2 fluor cs: 1%; TRb-SRC2 inh: -18%; Tau fibril FP: 17%

How did COc1ccc(Nc2nc(-c3cccc([N+](=O)[O-])c3)nc3ccccc23)cc1 do in these assays?
Tau ThT inhib: inconclusive; Tau fluor counter: 3.5µM*[quencher]; GoLoco inh red: 2%; TR SRC2 fluor cs: -1%; TRb-SRC2 inh: 14%; Tau fibril FP: inconclusive

What do the screens show for `CCCCOc1ccc(/C=C2/Sc3ccccc3C2=O)cc1`?
Tau ThT inhib: 3.5µM*; Tau fluor counter: inconclusive; GoLoco inh red: 86%; TR SRC2 fluor cs: 0%; TRb-SRC2 inh: -25%; Tau fibril FP: 1%

What do the screens show for `O=CN/C=C/c1cc(O)ccc1O`?
Tau ThT inhib: 25µM*; Tau fluor counter: 28µM*[quencher]; GoLoco inh red: -21%; TR SRC2 fluor cs: -9%; TRb-SRC2 inh: -2%; Tau fibril FP: inconclusive

Results for O=C(O)CCN1C(=O)C(=C2CCCCCC2)SC1=S ?
Tau ThT inhib: -10%; Tau fluor counter: -2%; GoLoco inh red: 1%; TR SRC2 fluor cs: 3%; TRb-SRC2 inh: 2%; Tau fibril FP: -6%

Results for Cc1cc(SCC(=O)c2ccc(Br)cc2)cc(C)[o+]1 ?
GoLoco inh red: 17%[14.2 µM]

Results for CN(C)c1ccc(N=Nc2nc3ccccc3n2C)cc1 ?
Tau ThT inhib: 0.5µM*; Tau fluor counter: 13µM*[quencher]; GoLoco inh red: 113%; TR SRC2 fluor cs: -2%; TRb-SRC2 inh: 6%; Tau fibril FP: inconclusive

Results for N#CC(C#N)=C1C=CC=CN1/C(=C\c1ccco1)C(=O)c1ccc(-c2ccccc2)cc1 ?
Tau ThT inhib: 16µM*; Tau fluor counter: -29%; GoLoco inh red: 17%; TR SRC2 fluor cs: 4%; TRb-SRC2 inh: 4%; Tau fibril FP: inconclusive

What do the screens show for `Cc1cc2c(NC(=O)Nc3ccc(C(C)(C)C)cc3)cccc2nn1`?
Tau ThT inhib: -15%; Tau fluor counter: 16µM*[quencher]; GoLoco inh red: -4%; TR SRC2 fluor cs: 6%; TRb-SRC2 inh: -22%; Tau fibril FP: 35µM*

What do the screens show for `CCOc1cccc(NC(=O)Cc2cccs2)c1`?
Tau ThT inhib: -2%; Tau fluor counter: 3%; GoLoco inh red: 2%; TR SRC2 fluor cs: 1%; TRb-SRC2 inh: 7%; Tau fibril FP: 11%

What do the screens show for `Cc1ccc(CN(Cc2ccco2)C(=O)COc2cccc(C)c2C)o1`?
Tau ThT inhib: 1%; Tau fluor counter: 4%; TR SRC2 fluor cs: -1%; TRb-SRC2 inh: 0%; Tau fibril FP: 3%

What do the screens show for `c1cncc(Nc2nc(-c3cccs3)cs2)c1`?
Tau ThT inhib: inconclusive; Tau fluor counter: 16µM*[quencher]; GoLoco inh red: 4%; TR SRC2 fluor cs: 0%; TRb-SRC2 inh: -18%; Tau fibril FP: 9%

How did COc1ccccc1CNc1nc(-c2ccc(C(=O)N(C)C)cc2)nc2ccccc12 do in these assays?
GoLoco inh red: 6%

How did N#CC1=C(N)n2c(s/c(=C\c3ccco3)c2=O)=C(C#N)C1c1ccco1 (configuration not stated) do in these assays?
Tau ThT inhib: 20µM*; Tau fluor counter: -27%; GoLoco inh red: 39%; TR SRC2 fluor cs: inconclusive; TRb-SRC2 inh: -24%; Tau fibril FP: inconclusive

Results for O=C(NCc1ccccc1Cl)c1ccc2c(c1)N(Cc1ccccc1)CCS2 ?
Tau ThT inhib: -13%; Tau fluor counter: inconclusive; TR SRC2 fluor cs: 0%; TRb-SRC2 inh: -9%; Tau fibril FP: 10%

What do the screens show for `O=C(Cl)c1cc(Cl)cc(Cl)c1`?
TR SRC2 fluor cs: -1%[201 µM]; TRb-SRC2 inh: 5%[201 µM]

What do the screens show for `Cc1ccc2c(c1)c(N=Nc1cccc(C(=O)O)c1)c(O)n2C`?
Tau ThT inhib: 14µM*; Tau fluor counter: -7%; GoLoco inh red: 11%; TR SRC2 fluor cs: -14%; TRb-SRC2 inh: 0%; Tau fibril FP: 2%

How did Cc1ccc(NC(=S)N/N=C/c2ccc([N+](=O)[O-])s2)cc1 do in these assays?
Tau ThT inhib: 5µM*; Tau fluor counter: 16µM*[quencher]; GoLoco inh red: 135%; TR SRC2 fluor cs: -3%; TRb-SRC2 inh: -4%; Tau fibril FP: inconclusive

How did Nc1nc2c(ncn2[C@@H]2C=C[C@@H](CO)C2)c(=O)[nH]1 do in these assays?
GoLoco inh red: -3%[14.2 µM]

Results for CCN(CC)/C(Sc1ccccc1)=C(\C(Cl)=C(Cl)Cl)[N+](=O)[O-] ?
Tau ThT inhib: -12%; Tau fluor counter: -3%; GoLoco inh red: -3%; TR SRC2 fluor cs: 0%; TRb-SRC2 inh: -3%; Tau fibril FP: -5%

How did O=C(NNc1ccc(O)cc1)c1ccc(Br)cc1 do in these assays?
Tau ThT inhib: 16µM*; Tau fluor counter: inconclusive; GoLoco inh red: -8%; TR SRC2 fluor cs: 1%; TRb-SRC2 inh: -4%; Tau fibril FP: inconclusive

How did CCCCC(=O)Nc1nc(C)c(-c2csc(Nc3cc(Cl)ccc3OC)n2)s1 do in these assays?
Tau ThT inhib: inconclusive; Tau fluor counter: inconclusive; GoLoco inh red: 32%; TR SRC2 fluor cs: 13%; TRb-SRC2 inh: -13%; Tau fibril FP: -4%

How did Cc1c(C(=O)Nc2ccncc2)sc2nc(-c3ccccc3)cn12 do in these assays?
Tau ThT inhib: -13%; Tau fluor counter: -5%; GoLoco inh red: 18%; TR SRC2 fluor cs: -4%; TRb-SRC2 inh: -1%; Tau fibril FP: -2%
